Screen size: about 330,000 compounds; about 1,900 (0.58%) were called active. About 4% were inconclusive and are not listed. The list is a sample of the results. Measured potencies and affinities stand elsewhere. A number with no mark means an inactive call. Rule as the data show it: inconclusive = inhibition above about 70% without an active follow-up result; inactive = below that.

The assay in a line: M. tuberculosis growth inhibition, HTS (AID 449762).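 Also: bacterial growth assessed after seven days of incubation.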 To be noted: M. tuberculosis H37Rv growth inhibition, 7H9 media; at 25 µM; stronger effect = higher value.
For the molecule `CCC[C@H](N[C@@H](CCC)[C@H](O)c1ccccc1)[C@H](O)c1ccccc1`, the inhibition was -2.74%.
On to `O=C(Nc1ccc(F)cc1)c1ccc(S(=O)(=O)NCC2CCCO2)cc1` (stereo not given), for which the inhibition is 0.17%.
In the case of `Cc1ccc(OCCNC(=O)CCNS(=O)(=O)c2ccc3ccccc3c2)cc1` it was 1.14%; in that of `O=C(Nc1cnn(Cc2ccccc2)c1)c1cc2nc(-c3ccco3)cc(C(F)(F)F)n2n1`, 1.16%; in that of `Cc1nn(C)c(C)c1NC(=O)c1cc2nc(-c3ccco3)cc(C(F)(F)F)n2n1`, -8.4%.
Consider `COCCCN1C(=O)c2ccc(C(=O)NCCc3ccccc3)cc2C1=O`, for which the inhibition was 0.01%.
Regarding `O=[N+]([O-])c1ccc(C2CN=C(Nc3ccccc3)S2)cc1` (stereo not given), the inhibition was 0.07%.
As for `CC1CN=C(Nc2ccccc2)S1` (stereo not given), the figure is 1.32%.
In the case of `Cc1cc2c(OCC(O)CN3CCCCC3)cccc2[nH]1` (stereo not given) it was -0.02%.
As for `COc1cc(C(=O)ONC(=O)c2ccc(OC(F)F)cc2)cc(OC)c1OC`, the figure is 0.02%; as for `O=C(NCc1ccc(Cl)cc1)C1CCCN(c2cnccn2)C1` (stereo not given), 3.46%.
With `O=C(COc1ccc(S(=O)(=O)N2CCOCC2)cc1Cl)NCCN1CCOCC1`, the inhibition is 0.71%.
In the case of `COc1ccc(-c2csc(-n3ncc(-c4ccccn4)c3N)n2)cc1`, the inhibition was 1.41%.
In the case of `Nc1c(-c2cccs2)cnn1-c1nc(-c2ccc(F)cc2)cs1`, the inhibition was -11.5%.
As for `COc1ccc(-c2n[nH]c(=S)n2CC(C)C)cc1`, the figure is -17.2%.
As for `CN(C)CCCN(C(=O)c1ccc(C(=O)c2ccccc2)cc1)c1nc2cc3c(cc2s1)OCCO3`, the figure is 2.4%; as for `Cn1cc(C(=O)c2ccccc2C(=O)O)cc1C(=O)C(Cl)(Cl)Cl`, 1.33%; as for `C=CCNC(=S)NNC(=O)c1cccc2ccccc12`, -8.25%.
In the case of `CN(c1ccccc1)S(=O)(=O)c1ccc(C(=O)OCC(=O)NCc2cccs2)cc1` it was -2.53%.
Consider `CCN1C(=O)N[C@@H](c2cccc(C(F)(F)F)c2)C(C(=O)OC)=C1C`, for which the inhibition is -2.1%.
As for `CCN1C(N(C)CCc2cccs2)=N[C@@H](c2ccccc2)C(C(=O)OC)=C1C`, the figure is -2.75%; as for `C=CC[C@@H](Cc1ccc(F)cc1)C(=O)OC[C@H]1CCCN1C(=O)[C@@H](CC=C)CC(=O)N[C@@H](CO)Cc1ccccc1`, -0.18%; as for `O=C(SCC(O)C(O)CS)c1cccs1` (stereo not given), -1.44%.
As for `COc1ccc(C(=O)NN=C2CCCC2)c(OC)c1`, the figure is -0.32%.
On to `O=C(C1CCCCC1)N1CCc2ccccc21`, for which the inhibition is 0.1%.
In the case of `O=C(C1CCC1)N1CCc2cc(S(=O)(=O)N3CCCCC3)ccc21` it was -8.32%; in that of `O=C(Nc1ccncc1)c1cc(-c2cccc(Br)c2)nc2ccccc12`, -13.1%.
As for `CCn1nc(NS(=O)(=O)c2ccc([N+](=O)[O-])cc2)c2cc3cc(C)ccc3nc21`, the figure is 2.04%.
As for `COc1cccc(C(=O)OC(C)C(=O)Nc2ccc3c(c2)OCO3)c1` (stereo not given), the figure is -7.8%; as for `COc1ccc(-n2nc(C(=O)NCC(=O)N3CCCCCC3)c3ccccc3c2=O)cc1OC`, -4.92%; as for `COc1ccc(Cn2cnc3c(N)c(C)c(C)cc32)cc1`, -12.4%.
For the molecule `COC(=O)CSc1nc(SCc2ccccc2Cl)nc2c1CCCC2`, the inhibition was -6.09%.
As for `CN(C)c1nc(SCc2ccccc2Cl)nc2c1CCCC2`, the figure is 20.2%.
As for `CC(C)OC(=O)c1nnn(-c2nonc2N)c1CN1CCCCCC1`, the figure is -9.91%; as for `Cc1ccc(OCc2cc(C(=O)NCCn3cccn3)no2)cc1C`, 10.8%.
In the case of `COc1ccc(C(=O)NC(NC(=S)Nc2ccc(S(N)(=O)=O)cc2)C(Cl)(Cl)Cl)cc1` (stereo not given) it was -5.71%.
As for `Oc1ccc(C2=CCNCC2)cc1O`, the inhibition was -1.15%.
As for `CN1c2ccc([N+](=O)[O-])cc2N(C)C1(C)c1ccccc1` (stereo not given), the figure is -1.96%; as for `CN1c2ccccc2N(C)C1(C)c1ccccc1`, 4.29%; as for `Cc1cc(/C=C2/SC(=S)N(c3cccc(Cl)c3)C2=O)c(C)n1-c1cccnc1`, 59.7%.
As for `Cc1cc(C=C2C(=O)N(C)C(=S)N(C)C2=O)c(C)n1-c1cccnc1`, the inhibition is -1.48%.
As for `COc1cccc(CCc2nnc(CCC(=O)N3CCN(Cc4ccccn4)CC3)o2)c1`, the figure is -0.82%; as for `COc1ccccc1C(=O)c1c(C)c(CCC#N)n2ccccc12`, 2.58%.
With `O=C(COC(=O)C12CC3CC(CC(C3)C1)C2)N1CCN(S(=O)(=O)c2ccccc2)CC1`, the inhibition was 6.15%.
In the case of `CN(C1CCCCC1)S(=O)(=O)c1ccc(SCC(=O)NC(C)(C)C)nc1` it was -0.68%; in that of `CN(C)C(=O)Oc1c(Cl)cc(Cl)c2cccnc12`, 0.5%.
Regarding `CN1CCN(Cc2cc(Cl)c3cccnc3c2OC(=O)c2cccs2)CC1`, the inhibition was -8.53%.
Regarding `CN1C(=O)CC(N2CCN(CCN=CC3=C(O)CC(C)(C)CC3=O)CC2)C1=O` (stereo not given), the inhibition was 9.46%.
In the case of `O=C(CS(=O)(=O)Cc1ccccc1)Nc1ccc(Br)cc1F` it was -10.1%.
In the case of `COn1c2c(c3c4no[n+]([O-])c4ccc31)CCCC2` it was 12.5%; in that of `CCOC(=O)c1c(C)n(OC)c2ccc3c(no[n+]3[O-])c12`, -8.43%.
As for `Cc1ccc2[nH]c(=O)c(CN(CC3CCCO3)C(=O)c3ccncc3)cc2c1` (stereo not given), the figure is 4.74%; as for `CN1CCc2c(C#N)c(N3CCCCC3)nc(NCc3ccccc3)c2C1`, 8.6%; as for `CCCCCNc1nc(NCCCO)c(C#N)c2c1CN(C)CC2`, 1.69%.
With `CC(=O)NC(C)(CC(=O)c1ccccc1)c1ccccc1` (stereo not given), the inhibition is -8.86%.
In the case of `S=C(NCCCN1CCOCC1)N(Cc1ccccc1)Cc1ccccc1` it was -1.92%.
In the case of `Cc1ccccc1Nc1nn2c(=O)c3ccccc3nc2s1` it was 4.93%.
In the case of `C=CCSc1nn2c(=O)c3ccccc3nc2s1` it was 66.1%; in that of `Cc1nc(SCC(C)C)[nH]c(=O)c1Cc1ccccc1`, -4.67%.
Consider `O=C(OCc1nnc(-c2ccccc2)o1)c1ccc([N+](=O)[O-])s1`, for which the inhibition is 63.8%.
In the case of `O=C(OCc1nnc(-c2ccccc2)o1)c1ccccc1` it was 3.86%; in that of `COc1ccc(OC)c(NC2=NCCCS2)c1`, -1.69%.
`COc1ccc(C(CNC(=O)C(=O)NC2CCCCC2)N2CCN(C)CC2)cc1` (stereo not given): the inhibition was -12.6%.
In the case of `COc1ccc(OC)c(N2Cc3ccccc3C2)c1` it was 3.42%; in that of `COc1ccccc1NC(=O)Nc1nc(CC(=O)NCc2c(F)cccc2F)cs1`, 29.2%; in that of `COc1ccccc1CC(=O)N1CCN(c2ccccc2F)CC1`, 3%.
In the case of `O=C(Nc1cccc(S(=O)(=O)N2CCOCC2)c1)c1cc(=O)[nH]c2ccccc12` it was -2.49%.
Consider `N#CCn1c(Cc2ccccc2)nc2ccccc2c1=O`, for which the inhibition was -1.48%.
In the case of `CN(C)Cc1nc2ccccc2c(=O)n1CC#N` it was -2.77%.
In the case of `CCOCCc1nnc(NC(=O)CS(=O)(=O)c2ccc(C)cc2)s1` it was -7.28%; in that of `COc1ccccc1CN1CCC(n2nccc2NC(=O)CCCc2ccccc2)CC1`, 3.32%.
As for `CCOC(=O)C1=C(CSc2nc3c(cc2C#N)CN(C)CC3)OC(N)=C(C#N)C1c1ccc(Cl)cc1` (stereo not given), the figure is -0.9%; as for `COc1ccc(C(CC(=O)NCCCN2CCOCC2)NS(=O)(=O)c2ccc(C)cc2)cc1` (stereo not given), -3.32%; as for `CCCc1ccc(NC(=O)C2CCCN(c3cnccn3)C2)cc1` (stereo not given), 3.51%.
In the case of `Cc1ccc(NC(=O)C2CCN(c3cnccn3)CC2)cc1`, the inhibition is -0.63%.
For `COc1ccc(NC(=O)C2CCCN2S(=O)(=O)c2ccc3c(c2)CCC(=O)N3)cc1` (stereo not given), the inhibition is -21%.
In the case of `CCCn1c(CCc2ccccc2)nnc1SCC(=O)N1CCCC1` it was -5.53%; in that of `C[C@]12CCC(=O)C=C1CC[C@@H]1C2[C@H](O)C[C@]2(C)C(=O)CCC12` (stereo not given in full), 2.16%.
Regarding `Cc1cc(NC(=O)c2cc(-c3cccnc3)nc3c(C)c(C)ccc23)no1`, the inhibition is 2.95%.
Take `Cc1nnc(NC(=O)c2cc(-c3ccncc3)nc3c(C)cccc23)s1`: the inhibition was 9.24%.
Regarding `CCN(CC)S(=O)(=O)c1cccc(-c2n[nH]c(=S)n2CC(C)C)c1`, the inhibition is 4.49%.
In the case of `COC(=O)N(NC(=O)C(O)(CCC(C)C)CCC(C)C)c1ccccc1` it was 2.67%.
In the case of `CCOC(OCC)P(=O)(C(C)C)C(C)C` it was -4.61%.
In the case of `Cc1ccc(-c2nnc3c(C(F)(F)F)nc4ccccc4n23)cc1` it was 0.23%; in that of `Cc1cc(-c2cc(-c3ccc(Cl)cc3)on2)nc(NC2CCCC2)n1`, 31.4%; in that of `CC(C)c1cc(-c2cc(-c3ccccc3)on2)nc(NC2CCCC2)n1`, 5.62%.
On to `CCCCN(C)C(=O)CC(NS(=O)(=O)c1ccc(NC(C)=O)cc1)C(C)C` (stereo not given), for which the inhibition was 0.04%.
As for `Cc1ccc(-n2nnnc2CNC(=O)c2ccc(Br)o2)cc1C`, the figure is 11.2%; as for `O=C(NCc1nnnn1-c1ccc(Cl)cc1)c1ccc(Br)o1`, -0.54%; as for `O=C(O)C1C2C=CC(C2)C1C(=O)NCc1ccc(Cl)cc1Cl` (stereo not given), 7.08%.
In the case of `Oc1ccccc1-c1cc(C(F)(F)F)nc(-c2ccccc2)n1` it was 6.24%; in that of `Oc1ccccc1-c1cc(C(F)(F)C(F)F)nc(-c2ccccc2)n1`, 12.1%.
In the case of `COc1ccc(C)cc1N/C(N)=N/c1nc(C)cc(C)n1` it was 5.92%; in that of `Cc1cc(C)nc(/N=C(\N)Nc2cc([N+](=O)[O-])ccc2C)n1`, 1.78%; in that of `CC(=O)N/C(=C\c1ccccc1)C(=O)OCC(=O)NC(C)C12CC3CC(CC(C3)C1)C2` (stereo not given), 10.4%.

The term inhibition denotes the change of the read-out against control, counted positive when it falls.

The values are drawn from PubChem BioAssay AID449762 (Southern Research Specialized Biocontainment Screening …, 2010).
